Measurements taken from PubChem BioAssay.
Calls of active or inactive are those of the source.

Legend:
[1] = system: Plasmodium falciparum Sir2 (PF13_0152, Sir2A); assay: pfSir2 binders on small-molecule microarrays, primary screen, biochemical, small-molecule microarray, 635 nm fluorescence (AID 1098); settings: small-molecule microarray binding, fluorescence 635 nm; higher = more signal;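 further: score merges spot fluorescence intensity with its signal-to-noise ratio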
[2] = small-molecule microarray binders of probe aDKK1, primary screen, biochemical, biotinylated probe, 635/667 nm fluorescence (AID 1099); settings: higher = more signal;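 further: score merges 667nm spot fluorescence with signal to noise across triplicate slides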
[3] = small-molecule microarray binders of probe aCHRDL2, primary screen, biochemical, biotinylated probe, 635/667 nm fluorescence (AID 1100); settings: higher = more signal
[4] = splicing luciferase reporter signal modulators, primary screen, spliceosome inhibition project, cell-based, HEK293, splice +/- reporter (AID 1101); settings: luminescence, 24 h, higher = more signal, called active from +8 up or from −8 down;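 further: HEK293 cells carrying a splicing-competent luciferase reporter gene; test concentration not given here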
[5] = molecular target: Fibroblast growth factor 10 (Homo sapiens) (UniProt O15520); assay: FGF10 binders on small-molecule microarrays, primary screen, biochemical, small-molecule microarray, 635 nm fluorescence (AID 1102); settings: FGF10 binding, fluorescence 635 nm, higher = more signal
[6] = system: glycogen synthase kinase-3 (GSK3A per assay name; protocol says GSK3B); assay: GSK3 binders on small-molecule microarrays, primary screen, biochemical, small-molecule microarray, 635 nm fluorescence, GSK3A (AID 1103); settings: small-molecule microarray binding, fluorescence 635 nm; higher = more signal; further: the record names both GSK3A and GSK3B
[7] = molecular target: Epidermal growth factor receptor (Homo sapiens) (UniProt P00533); assay: EGFR binders on small-molecule microarrays, primary screen, biochemical, small-molecule microarray, 635 nm fluorescence (AID 1104); settings: EGFR binding, higher = more signal;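 further: score merges 667 nm emission intensity with spot signal to noise over triplicate slides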
[8] = molecular target: Follistatin-related protein 3 (Homo sapiens) (UniProt O95633); assay: FSTL3 binders on small-molecule microarrays, primary screen, biochemical, small-molecule microarray, 635 nm fluorescence (AID 1105); settings: FSTL3 binding, higher = more signal;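 further: score merges emission near 667 nm and signal to noise per printed spot across three slides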
[9] = molecular target: Dickkopf-related protein 1 (Homo sapiens) (UniProt O94907); assay: DKK1 binders on small-molecule microarrays, primary screen, biochemical, small-molecule microarray, 635 nm fluorescence scan (AID 1106); settings: DKK1 binding, higher = more signal;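 further: score merges emission near 667 nm with signal to noise over three replicate slides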
[10] = system: Inhibin beta A chain (activin A); assay: INHBA (activin A) binders on microarrays, primary screen, biochemical, small-molecule microarray, 635 nm fluorescence scan (AID 1107); settings: small-molecule microarray binding, higher = more signal;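 further: mouse activin A protein probed at 4.33 µg/mL on printed slides; score merges bound-protein fluorescence near 667 nm with spot signal-to-noise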
[11] = system: Human papillomavirus type 1a protein E7 (residues 44-93); assay: HPV1a E7 fragment binders on microarrays, primary screen, biochemical, small-molecule microarray, residues 44-93, 635 nm fluorescence (AID 1108); settings: small-molecule microarray binding, fluorescence 635 nm; higher = more signal;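 further: E7 fragment applied at 1 µg/mL in TBST for 1 h at 4 C; score combines spot fluorescence with its signal to noise ratio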
[12] = modulators of HCV replicon luciferase signal, primary screen, HCV replication inhibitor project, Huh7 cells, luciferase reporter (AID 1109); settings: 48 h, higher = more signal;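 further: huh7 hepatoma cells harbouring a luciferase neomycin HCV replicon reporter; luciferase luminescence as measure of HCV replicon replication; test concentration not given here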
[13] = molecular target: Left-right determination factor 2 (Homo sapiens) (UniProt O00292); assay: LEFTY2 binders on small-molecule microarrays, primary screen, biochemical, small-molecule microarray, 635 nm fluorescence scan (AID 1110); settings: LEFTY2 binding, higher = more signal
[14] = molecular target: Calmodulin-1 (Homo sapiens) (UniProt P0DP23); assay: CALM1 binders on microarrays, EGTA buffer, profiling panel, biochemical, small-molecule microarray, Cy5-labelled CALM1 (AID 1111); settings: Cy5-CALM1 binding fluorescence, higher = more signal;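 further: labelled calmodulin applied in Tris saline Tween buffer holding calcium plus EGTA and DTT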
[15] = molecular target: Calmodulin-1 (Homo sapiens) (UniProt P0DP23); assay: calcium-bound CALM1 binders on microarrays, profiling panel, artefact control for SMM control-protein annotation, biochemical, small-molecule microarray, Cy5-labelled CALM1, plus calcium (AID 1112); settings: Cy5-CALM1 binding fluorescence, higher = more signal;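 further: score merges spot fluorescence with signal to noise from triplicate slides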
[16] = small-molecule microarray binders of probe aWnt5a, primary screen, biochemical, biotinylated probe, 635/667 nm fluorescence (AID 1113); settings: higher = more signal;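 further: score merges 667 nm fluorescence intensity with signal-to-noise per printed feature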
[17] = small-molecule microarray binders of probe aShh, primary screen, biochemical, biotinylated probe, 635/667 nm fluorescence (AID 1114); settings: higher = more signal;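 further: probe is biotin-labelled aShh protein from a stem cell growth factor screen; measures binding of labelled protein to compounds printed on the slide; score merges feature fluorescence at 667 nm with signal-to-noise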
[18] = small-molecule microarray binders of probe aNog, primary screen, biochemical, biotinylated probe, 635/667 nm fluorescence (AID 1115); settings: higher = more signal;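 further: probe is biotinylated aNog protein used at 0.15 µg/mL for 1 h at 4 C; z-score combines 667 nm fluorescence of each spot with its signal to noise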
[19] = molecular target: Torsin-1A-interacting protein 1 (Homo sapiens) (UniProt Q5JTV8); assay: LAP1 binders from COS7 cell lysate, primary screen, small-molecule microarray, 635/667 nm fluorescence (AID 1116); settings: COS7-hLAP1 lysate binding, 635 nm fluorescence, higher = more signal
[20] = molecular target: Alpha-bungarotoxin (Bungarus multicinctus) (UniProt P60615); assay: alpha-bungarotoxin binders on microarray, profiling panel, artefact control for SMM control protein annotation, biochemical, small-molecule microarray, Alexa647 label, 635/667 nm fluorescence (AID 1117); settings: alpha-BTX-A647 binding fluorescence, higher = more signal
Alpha-bungarotoxin (Bungarus multicinctus), sequence (P60615 whole entry, looked up): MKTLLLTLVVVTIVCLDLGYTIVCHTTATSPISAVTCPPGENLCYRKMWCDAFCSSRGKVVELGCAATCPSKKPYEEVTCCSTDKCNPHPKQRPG

Follistatin-related protein 3 (Homo sapiens), sequence (O95633 whole entry, looked up): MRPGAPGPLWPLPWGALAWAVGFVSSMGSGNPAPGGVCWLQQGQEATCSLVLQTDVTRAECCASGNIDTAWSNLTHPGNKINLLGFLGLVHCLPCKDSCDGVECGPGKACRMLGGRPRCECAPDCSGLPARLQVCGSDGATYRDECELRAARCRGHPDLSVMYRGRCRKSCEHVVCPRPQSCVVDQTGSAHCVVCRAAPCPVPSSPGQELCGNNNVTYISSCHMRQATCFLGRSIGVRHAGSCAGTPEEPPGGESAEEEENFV
Fibroblast growth factor 10 (Homo sapiens), sequence (O15520 whole entry, looked up): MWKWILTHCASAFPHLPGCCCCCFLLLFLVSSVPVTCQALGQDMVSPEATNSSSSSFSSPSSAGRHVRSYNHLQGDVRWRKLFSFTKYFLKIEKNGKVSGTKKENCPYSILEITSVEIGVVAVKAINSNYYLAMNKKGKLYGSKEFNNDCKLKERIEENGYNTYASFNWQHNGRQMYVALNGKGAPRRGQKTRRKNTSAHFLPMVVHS
Epidermal growth factor receptor (Homo sapiens), sequence (P00533 whole entry, looked up): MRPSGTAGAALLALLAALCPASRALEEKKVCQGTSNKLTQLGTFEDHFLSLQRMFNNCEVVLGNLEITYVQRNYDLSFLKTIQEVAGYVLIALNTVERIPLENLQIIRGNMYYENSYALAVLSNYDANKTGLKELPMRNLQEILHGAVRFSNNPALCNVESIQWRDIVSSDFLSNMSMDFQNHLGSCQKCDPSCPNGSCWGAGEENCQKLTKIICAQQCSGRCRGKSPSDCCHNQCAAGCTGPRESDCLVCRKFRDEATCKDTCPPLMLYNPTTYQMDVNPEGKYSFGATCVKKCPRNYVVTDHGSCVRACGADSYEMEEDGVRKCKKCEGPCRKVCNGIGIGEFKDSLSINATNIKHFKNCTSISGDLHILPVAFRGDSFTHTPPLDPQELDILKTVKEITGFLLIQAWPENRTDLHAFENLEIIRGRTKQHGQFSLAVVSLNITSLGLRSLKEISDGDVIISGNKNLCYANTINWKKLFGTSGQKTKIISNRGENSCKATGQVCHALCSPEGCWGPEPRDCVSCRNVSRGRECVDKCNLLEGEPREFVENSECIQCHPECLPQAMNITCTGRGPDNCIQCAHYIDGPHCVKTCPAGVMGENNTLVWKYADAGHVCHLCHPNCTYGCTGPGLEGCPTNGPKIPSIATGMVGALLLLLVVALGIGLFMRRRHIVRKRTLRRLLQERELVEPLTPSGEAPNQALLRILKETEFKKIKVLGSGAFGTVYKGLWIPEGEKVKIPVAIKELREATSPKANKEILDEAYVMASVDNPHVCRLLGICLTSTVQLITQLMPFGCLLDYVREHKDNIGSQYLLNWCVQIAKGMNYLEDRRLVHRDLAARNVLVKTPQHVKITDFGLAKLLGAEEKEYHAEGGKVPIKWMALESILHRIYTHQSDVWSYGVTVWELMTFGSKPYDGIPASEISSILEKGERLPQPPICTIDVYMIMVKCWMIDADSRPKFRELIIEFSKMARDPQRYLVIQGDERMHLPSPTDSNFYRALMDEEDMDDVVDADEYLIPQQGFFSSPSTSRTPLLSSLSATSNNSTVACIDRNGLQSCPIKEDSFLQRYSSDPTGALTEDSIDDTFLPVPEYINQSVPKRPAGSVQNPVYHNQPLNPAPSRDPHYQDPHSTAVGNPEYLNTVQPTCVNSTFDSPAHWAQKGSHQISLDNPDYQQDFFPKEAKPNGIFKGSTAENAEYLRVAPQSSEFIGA
Left-right determination factor 2 (Homo sapiens), sequence (O00292 whole entry, looked up): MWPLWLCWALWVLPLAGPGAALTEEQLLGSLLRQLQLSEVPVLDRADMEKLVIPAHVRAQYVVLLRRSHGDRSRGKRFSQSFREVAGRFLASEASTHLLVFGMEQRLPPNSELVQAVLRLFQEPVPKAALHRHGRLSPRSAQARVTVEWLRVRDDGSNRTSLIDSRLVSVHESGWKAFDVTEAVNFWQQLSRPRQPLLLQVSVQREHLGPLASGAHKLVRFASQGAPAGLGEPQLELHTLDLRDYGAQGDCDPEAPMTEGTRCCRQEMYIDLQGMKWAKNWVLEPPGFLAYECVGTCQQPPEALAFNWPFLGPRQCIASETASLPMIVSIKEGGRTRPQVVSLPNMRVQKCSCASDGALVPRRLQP
Torsin-1A-interacting protein 1 (Homo sapiens), sequence (Q5JTV8 whole entry, looked up): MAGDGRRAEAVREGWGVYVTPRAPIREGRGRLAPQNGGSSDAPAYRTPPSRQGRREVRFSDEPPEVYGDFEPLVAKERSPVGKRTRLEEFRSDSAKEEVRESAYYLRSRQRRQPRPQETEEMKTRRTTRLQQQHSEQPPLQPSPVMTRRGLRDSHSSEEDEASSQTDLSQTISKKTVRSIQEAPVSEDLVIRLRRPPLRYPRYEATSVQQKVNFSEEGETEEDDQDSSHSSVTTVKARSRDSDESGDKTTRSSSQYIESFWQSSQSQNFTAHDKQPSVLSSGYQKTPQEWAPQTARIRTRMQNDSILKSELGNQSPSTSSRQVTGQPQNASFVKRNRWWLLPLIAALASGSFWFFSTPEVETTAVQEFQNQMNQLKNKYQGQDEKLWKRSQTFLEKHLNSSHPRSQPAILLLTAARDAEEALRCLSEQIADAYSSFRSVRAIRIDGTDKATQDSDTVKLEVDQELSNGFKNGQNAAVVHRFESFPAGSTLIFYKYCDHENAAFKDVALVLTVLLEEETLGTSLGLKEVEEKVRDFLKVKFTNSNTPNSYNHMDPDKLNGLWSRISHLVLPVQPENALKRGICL
Dickkopf-related protein 1 (Homo sapiens), sequence (O94907 whole entry, looked up): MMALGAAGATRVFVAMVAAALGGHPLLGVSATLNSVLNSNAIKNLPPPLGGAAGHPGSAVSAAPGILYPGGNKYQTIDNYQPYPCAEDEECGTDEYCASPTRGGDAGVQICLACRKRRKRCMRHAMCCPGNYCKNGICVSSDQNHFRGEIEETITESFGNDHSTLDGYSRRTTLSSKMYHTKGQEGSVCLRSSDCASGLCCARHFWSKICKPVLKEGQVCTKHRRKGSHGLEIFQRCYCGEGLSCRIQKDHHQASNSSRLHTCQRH

Row | SMILES | composite z-score [1] | composite z-score [2] | composite z-score [3] | z-score [4] | composite z-score [5] | composite z-score [6] | composite z-score [7] | composite z-score [8] | composite z-score [9] | composite z-score [10] | composite z-score [11] | z-score [12] | composite z-score [13] | composite z-score [14] | composite z-score [15] | composite z-score [16] | composite z-score [17] | composite z-score [18] | composite z-score [19] | composite z-score [20]
1 | O=C1[C@H]2CCn3c(=O)n(Cc4cc5c(cc4Cl)OCO5)c(=O)n3[C@H]2[C@H](O)[C@@H]2O[C@H]12 | 0.652 | -0.374 | -0.604 | 0.726 (inactive) | -0.41 | -0.734 | 0.413 | -0.0989 | 0.552 | 0.73 | -0.552 | -1.94 | 0.269 | -0.806 | -0.697 | -0.295 | -0.237 | -0.492 | 0.054 | 0.389
2 | Cc1ccc2[nH]c3nc(CCCn4ccnc4-c4ccccc4)nnc3c2c1 | 0.663 | -0.28 | -0.0165 | -0.128 (inactive) | 0.632 | 1.22 | 0.32 | 1.31 | 0.869 | -0.739 | 0.0596 | -0.544 | 0.635 | 0.308 | -1.02 | -0.101 | 0.191 | -0.344 | 0.666 | 0.335
3 | O=C1[C@H]2[C@H]3[C@H](O)[C@H](O)CC(=NOCc4ccccc4)[C@H]3CC[C@H]2C(=O)N1C1CCCCC1 | 0.817 | -0.163 | -0.301 | 0.395 (inactive) | 0.378 | 0.338 | 0.511 | 0.448 | 0.79 | -0.0077 | 0.656 | 0.409 | 0.531 | 0.55 | 0.158 | -0.0572 | 0.0754 | 0.165 | -0.106 | 1.01
4 | C[C@@H]1CC[C@H]2C(=O)OC(CN3C(=O)c4ccccc4C3=O)CN2[C@H]1c1ccc(Br)cc1 (stereo not given in full) | 0.532 | -0.117 | -0.0788 | 0.5 (inactive) | 0.398 | -0.0067 | 0.13 | -0.234 | 0.383 | 0.74 | 0.901 | 0.302 | 0.113 | 1.53 | 0.772 | -0.091 | 0.111 | 0.243 | 0.419 | 0.666
5 | CCOC(=O)CCN1C(=O)[C@H]2[C@@H]3C(=CC[C@H]2C1=O)C(=O)[C@H]1O[C@H]1[C@H]3O | 1.1 | -0.33 | -0.291 | 6.66 (inactive) | -0.632 | -0.837 | -0.0633 | -1.16 | -0.324 | -0.483 | -0.636 | -4.75 | -0.72 | -0.719 | -0.481 | -0.222 | -0.221 | -0.358 | 0.447 | -0.473
6 | C#CCCCON=C1C[C@@H](O)[C@@H](O)[C@@H]2[C@@H]3C(=O)N([C@@H](C)c4ccccc4)C(=O)[C@@H]3CC[C@@H]12 | 0.563 | -0.292 | 0.0951 | -0.0154 (inactive) | -0.723 | -0.521 | 0.377 | -0.447 | -0.67 | 0.718 | -0.31 | 1.14 | 0.201 | -0.172 | -0.274 | -0.166 | -0.0553 | 0.167 | -0.512 | 0.46
7 | COc1ccc(COC(=O)NN=C2C[C@@H](O)[C@@H](O)[C@@H]3[C@@H]4C(=O)N(C[C@@H]5CCCO5)C(=O)[C@@H]4CC[C@H]23)cc1 | -0.321 | 1 | 1.26 | 0.0734 (inactive) | -0.494 | -0.797 | -0.211 | -1 | -0.746 | 0.229 | -0.491 | -0.186 | -0.34 | -0.325 | 0.237 | 0.0162 | -0.138 | -0.103 | 0.656 | 0.418
8 | COC(=O)[C@@H]1CC[C@H](C)[C@@H](c2ccc(C)cc2)N1C(=O)c1ccc(C=NOC[C@H]2O[C@H](c3ccccc3)C=C[C@@H]2Oc2ccc(OC)cc2)cc1 | 0.198 | -0.0428 | -0.32 | -0.0767 (inactive) | 0.3 | -0.245 | 0.331 | -0.189 | 0.15 | 1.24 | 0.404 | -0.739 | 0.35 | -0.156 | -0.551 | 0.0104 | -0.234 | 0.0498 | 1.18 | 0.304
9 | CC(=O)OC[C@H]1O[C@H](CC=NOC(C)CN2CCCc3nc(C)c(C)cc32)C=C[C@@H]1OC(C)=O (stereo not given in full) | 0.104 | -0.104 | -0.457 | 0.184 (inactive) | 0.708 | 0.961 | 0.383 | 0.834 | 0.578 | 0.8 | 0.838 | -0.475 | 0.833 | -0.651 | -1.2 | 0.027 | 0.261 | 0.134 | 1 | -0.0213
10 | O=C1[C@H]2[C@H]3[C@H](O)[C@H](O)CC(=NOC[C@@H](O)COCc4ccco4)[C@@H]3CC[C@H]2C(=O)N1C1CCCCC1 | 0.225 | -0.401 | -1.26 | 0.76 (inactive) | -0.102 | 1.04 | 0.783 | 1.36 | 1.46 | 1.23 | 0.814 | -0.337 | 0.72 | -0.608 | -1.66 | -0.124 | -0.206 | -0.5 | 0.289 | -0.0636
11 | CON(C)C(=O)c1nnc2c(n1)[nH]c1ccccc12 | 0.214 | 0.256 | -0.0786 | -0.562 (inactive) | 0.692 | 0.217 | 0.319 | 0.651 | 0.377 | 0.221 | -0.186 | 2.27 | 0.414 | -0.15 | -0.229 | -0.148 | -0.23 | -0.33 | 2.14 | 0.573
12 | COC(=O)C(C(=O)OC)C1CCCC(=O)C1 (stereo not given) | 0.377 | -0.207 | -0.618 | -0.388 (inactive) | 0.755 | 0.772 | 0.399 | 0.508 | 0.978 | 0.151 | 0.549 | 0.593 | 0.576 | -0.385 | -0.645 | -0.104 | -0.107 | -0.0446 | 0.526 | 0.0087
